According to PubChem BioAssay (Tox21):
Records with an inconclusive call do not appear. Calls of active or inactive are those of the source. Unless noted, calls come from the whole dose curve; as a rule, active = well fitted curve in the direction sought with a large enough effect in the repeat runs; inconclusive = weak or mixed curves; inactive = no such curve, though single readings can be large; an effect the other way counts as inactive or inconclusive.

How the values were obtained:
[1] = qHTS assay to identify small molecule antagonists of the glucocorticoid receptor (GR) signaling pathway - cell viability counter screen (AID 720693); note: nearly all actives have a fitted effect of over 55% in size
[2] = qHTS assay for identifying genotoxic compounds that show differential cytotoxicity against isogenic chicken DT40 cell lines with known DNA damage response pathways - wild type cell line (AID 743012); note: nearly all actives have a fitted effect of over 60% in size; note: potency is the fitted concentration of half-maximal effect
Procedure, shortened: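 Using parental DT40 (300 cells/well), compounds delivered in DMSO incubate 40 h at 37 C/5% CO2. CellTiter-Glo reagent then stands 30 min at room temperature, and luminescence gives cell viability.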

[3] = qHTS assay for identifying genotoxic compounds that show differential cytotoxicity against isogenic chicken DT40 cell lines with known DNA damage response pathways - Rev3 mutant cell line (AID 743014); note: nearly all actives have a fitted effect of over 55% in size
[4] = qHTS assay to identify small molecule antagonists of the androgen receptor (AR) signaling pathway - cell viability counter screen (AID 743033; note: nearly all actives have a fitted effect of over 45% in size)
[5] = qHTS assay to identify small molecule antagonists of the androgen receptor (AR) signaling pathway using the MDA cell line - cell viability counter screen (AID 743041; note: nearly all actives have a fitted effect of over 45% in size)
Procedure, shortened: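 MDA-kb2 AR-luc human breast carcinoma cells (MMTV-luciferase, AR/GR responsive) were treated with compounds plus R1881 agonist for 16 h at 37 °C. Viability was read as CellTiter-Fluor fluorescence in the same wells as the reporter assay.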

[6] = qHTS assay to identify small molecule antagonists of the thyroid receptor (TR) signaling pathway (AID 743065); note: series mostly up to about 70 µM; nearly all actives have a fitted effect of over 55% in size
Procedure, shortened: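 GH3.TRE-Luc rat pituitary cells carrying two TR response elements driving luciferase were plated for 4 h, given compound plus 1 nM T3 (final), and incubated 23.5 h at 37 C. ONE-Glo luminescence measured reporter inhibition; CellTiter-Fluor fluorescence tracked cytotoxicity.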

[7] = system: thyroid hormone receptor (rat, GH3 cells); experiment: qHTS assay to identify small molecule agonists of the thyroid receptor (TR) signaling pathway (AID 743066; calls by dose curve)
[8] = qHTS assay to identify small molecule antagonists of the estrogen receptor alpha (ER-alpha) signaling pathway - cell viability counter screen (AID 743074; calls by dose curve; note: nearly all actives have a fitted effect of over 45% in size)
[9] = qHTS assay to identify small molecule antagonists of the estrogen receptor alpha (ER-alpha) signaling pathway using the BG1 cell line - cell viability counter screen (AID 743081);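 note: compound given together with 17beta-estradiol as the ER stimulus; series mostly up to about 70 µM; nearly all actives have a fitted effect of over 45% in size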
[10] = biological target: Aromatase (Homo sapiens) (UniProt P11511); experiment: qHTS assay to identify aromatase inhibitors (AID 743083); note: series mostly up to about 70 µM; nearly all actives have a fitted effect of over 55% in size
[11] = qHTS assay to identify aromatase inhibitors - cell viability counter screen (AID 743084)
[12] = biological target: Androgen receptor (Homo sapiens) (UniProt P10275); experiment: qHTS assay to identify small molecule agonists of the androgen receptor (AR) signaling pathway (AID 743036; active = well fitted activation curve with a large enough effect in the signal ratio in the repeat runs, with a control signal flat, not every such curve was filed as active; the % refers to the signal ratio)
Procedure, shortened: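 Fluorescence from a beta-lactamase FRET substrate served as read-out in AR-UAS-bla GripTite HEK293 cells. Cells were treated with DMSO-dissolved compounds for 16 h at 37C, then with LiveBLAzer B/G substrate for 2 h at room temperature.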

[13] = biological target: Androgen receptor (Homo sapiens) (UniProt P10275); experiment: qHTS assay to identify small molecule antagonists of the androgen receptor (AR) signaling pathway using the MDA cell line (AID 743042; note: nearly all actives have a fitted effect of over 55% in size)
Procedure, shortened: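 MDA-kb2 cells (human breast carcinoma, stably carrying an MMTV-luciferase reporter responsive to AR and GR) were plated at 3,000 cells/well and preincubated 5 hr at 37C, then given compound plus R1881 agonist for 16 h. ONE-Glo luminescence was read.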

[14] = qHTS assay to identify small molecule antagonists of the thyroid receptor (TR) signaling pathway - cell viability counter screen (AID 743064); note: nearly all actives have a fitted effect of over 50% in size
Procedure, shortened: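 Fluorescence from CellTiter-Fluor, added after 23.5 h exposure at 37 °C, reported viability of GH3.TRE-Luc cells co-treated with compound and 1 nM T3. Measured in the same wells as the luciferase TR readout.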

[15] = biological target: Estrogen receptor (Homo sapiens) (UniProt P03372); experiment: qHTS assay to identify small molecule antagonists of the estrogen receptor alpha (ER-alpha) signaling pathway (AID 743069; active = well fitted curve in the direction sought with a large enough effect in the signal ratio in the repeat runs, not every such curve was filed as active; the % refers to the signal ratio)
Procedure, shortened: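 HEK293 cells stably carrying an ER-alpha-UAS-bla beta-lactamase reporter were pre-cultured overnight in 2% charcoal-stripped FBS medium. Test compounds in DMSO were added together with 17beta-estradiol for 18 hr at 37C. Read-out was fluorescence after 2 hr with LiveBLAzer B/G FRET substrate at room temperature.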

[16] = biological target: Estrogen receptor (Homo sapiens) (UniProt P03372); experiment: qHTS assay to identify small molecule agonists of the estrogen receptor alpha (ER-alpha) signaling pathway (AID 743075; calls by dose curve)
[17] = biological target: Estrogen receptor (Homo sapiens) (UniProt P03372); experiment: qHTS assay to identify small molecule agonists of the estrogen receptor alpha (ER-alpha) signaling pathway using the BG1 cell line (AID 743079); note: nearly all actives have a fitted effect of over 20% in size
[18] = qHTS assay to identify small molecule antagonists of the estrogen receptor alpha (ER-alpha) signaling pathway using the BG1 cell line (AID 743080; calls by dose curve;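 note: BG1 cells stimulated with 17beta-estradiol alongside compound; series mostly up to about 70 µM; nearly all actives have a fitted effect of over 25% in size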)
Procedure, shortened: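 Readout is ONE-Glo luminescence, taken 30 min at room temperature after reagent addition, preceded by a CellTiter-Fluor viability read; BG1-Luc-4E2 cells had received compound and 17beta-estradiol for 21.5 h at 37 C.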

[19] = qHTS assay for identifying genotoxic compounds that show differential cytotoxicity against isogenic chicken DT40 cell lines with known DNA damage response pathways - Rad54/Ku70 mutant cell line (AID 743015); note: potency is the fitted concentration of half-maximal effect; nearly all actives have a fitted effect of over 60% in size

Measured: Potency

Estrogen receptor (Homo sapiens), sequence (P03372 whole entry, looked up): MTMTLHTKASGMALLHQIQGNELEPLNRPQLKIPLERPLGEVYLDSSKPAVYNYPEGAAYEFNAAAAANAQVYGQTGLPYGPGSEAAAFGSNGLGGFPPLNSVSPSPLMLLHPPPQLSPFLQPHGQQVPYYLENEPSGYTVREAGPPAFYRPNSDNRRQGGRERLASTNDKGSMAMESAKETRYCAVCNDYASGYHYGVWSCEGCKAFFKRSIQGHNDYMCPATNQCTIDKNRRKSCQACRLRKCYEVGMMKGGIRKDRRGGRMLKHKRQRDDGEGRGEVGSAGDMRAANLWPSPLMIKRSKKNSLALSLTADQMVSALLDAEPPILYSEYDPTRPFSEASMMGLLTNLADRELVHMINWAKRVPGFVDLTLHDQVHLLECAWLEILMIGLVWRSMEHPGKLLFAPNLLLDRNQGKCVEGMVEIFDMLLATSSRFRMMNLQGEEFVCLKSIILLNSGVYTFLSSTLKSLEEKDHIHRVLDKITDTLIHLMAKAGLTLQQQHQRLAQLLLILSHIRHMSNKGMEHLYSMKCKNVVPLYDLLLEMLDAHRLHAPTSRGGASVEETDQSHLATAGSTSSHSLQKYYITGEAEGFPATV
Aromatase (Homo sapiens), sequence (P11511 whole entry, looked up): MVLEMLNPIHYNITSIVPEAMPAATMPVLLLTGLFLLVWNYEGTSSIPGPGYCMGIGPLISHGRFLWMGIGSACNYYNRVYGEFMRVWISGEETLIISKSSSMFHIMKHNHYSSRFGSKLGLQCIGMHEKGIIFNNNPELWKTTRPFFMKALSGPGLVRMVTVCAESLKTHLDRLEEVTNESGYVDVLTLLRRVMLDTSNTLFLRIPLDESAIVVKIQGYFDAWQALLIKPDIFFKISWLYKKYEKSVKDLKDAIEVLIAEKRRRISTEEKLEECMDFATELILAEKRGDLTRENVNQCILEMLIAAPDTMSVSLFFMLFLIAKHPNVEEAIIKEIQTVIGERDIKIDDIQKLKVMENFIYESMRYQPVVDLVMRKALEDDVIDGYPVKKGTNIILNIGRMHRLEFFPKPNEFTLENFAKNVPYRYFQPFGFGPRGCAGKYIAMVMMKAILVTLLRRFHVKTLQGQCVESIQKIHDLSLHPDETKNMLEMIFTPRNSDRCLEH
Androgen receptor (Homo sapiens), sequence (P10275 whole entry, looked up): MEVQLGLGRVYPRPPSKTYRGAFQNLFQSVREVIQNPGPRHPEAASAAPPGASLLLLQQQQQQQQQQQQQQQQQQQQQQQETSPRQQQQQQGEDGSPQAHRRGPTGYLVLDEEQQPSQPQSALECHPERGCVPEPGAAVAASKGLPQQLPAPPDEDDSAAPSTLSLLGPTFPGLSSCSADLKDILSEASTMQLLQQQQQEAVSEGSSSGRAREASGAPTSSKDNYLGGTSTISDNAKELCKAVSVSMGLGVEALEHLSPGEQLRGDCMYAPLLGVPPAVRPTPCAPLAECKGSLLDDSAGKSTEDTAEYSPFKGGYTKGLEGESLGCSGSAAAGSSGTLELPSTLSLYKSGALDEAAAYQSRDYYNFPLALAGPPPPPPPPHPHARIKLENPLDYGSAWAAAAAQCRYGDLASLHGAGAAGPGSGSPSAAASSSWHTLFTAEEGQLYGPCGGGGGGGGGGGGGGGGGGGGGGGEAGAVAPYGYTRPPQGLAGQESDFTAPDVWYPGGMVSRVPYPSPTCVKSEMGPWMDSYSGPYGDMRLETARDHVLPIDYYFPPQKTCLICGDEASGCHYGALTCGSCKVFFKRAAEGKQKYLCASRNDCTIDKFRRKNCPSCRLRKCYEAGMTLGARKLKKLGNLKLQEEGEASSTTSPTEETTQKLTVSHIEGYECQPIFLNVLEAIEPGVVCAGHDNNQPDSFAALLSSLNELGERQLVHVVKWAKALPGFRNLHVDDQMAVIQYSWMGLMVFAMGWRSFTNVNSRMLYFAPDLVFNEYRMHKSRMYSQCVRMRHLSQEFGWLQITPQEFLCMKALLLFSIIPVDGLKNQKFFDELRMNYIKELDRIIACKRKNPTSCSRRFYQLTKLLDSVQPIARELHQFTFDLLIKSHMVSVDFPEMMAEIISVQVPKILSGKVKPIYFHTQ

Cc1cccc(C)c1NC(=O)CN(CC(=O)O)CC(=O)O
not listed: [12] | [13] | [14] | [15] | [16] | [17] | [18] | [19]
inactive: all other assays above

O=C1OC(CN2CCOCC2)CN1/N=C/c1ccc([N+](=O)[O-])o1 (centres undefined)
not listed: [19]
inactive: all other assays above

CCCCC/C=C\C/C=C\CCCCCCCC(=O)NC(C)c1ccccc1 (centres undefined)
not listed: [10] | [12] | [13] | [15] | [19]
inactive: all other assays above

ClCCOCCOCCCl
not listed: [12] | [13] | [15] | [19]
inactive: all other assays above

Nc1cccc(S(=O)(=O)c2cccc(N)c2)c1
active: [2] 61.1 µM | [19] 61.1 µM
not listed: [3] | [12] | [13]
inactive: all other assays above
